Among the data in PubChem BioAssay (NCI) are growth values, retold here.

Each structure is given as a SMILES string. About 83,000 compounds went through this panel and 20% of them were active in at least one assay; those are over-represented in the sample as a whole.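 Plates (96-well) were seeded with cells, treated with compound at one concentration, and incubated for 48 hours before percent growth was determined.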 Values without a mark were called inactive. Activity calls are given as the source filed them. Rule for the calls: active = growth percent below 10; inactive = the rest.

Test systems include DU-145 prostate; K-562 leukemia; MALME-3M melanoma; MDA-MB-231 breast; RXF 393 renal; SF-268 CNS; SF-295 CNS; SF-539 CNS; UACC-257 melanoma; M14 melanoma; HCT-15 colon; HT29 colon; SNB-75 CNS; SNB-19 CNS; U251 CNS; PC-3 prostate; SK-MEL-5 melanoma; UACC-62 melanoma; LOX IMVI melanoma; SK-MEL-28 melanoma.
Holding throughout (assay): NCI-60 one-dose screen, 48 h (100 = growth as untreated, 0 = no growth, -100 = all killed)
Holding throughout (details): 10 µM unless noted

For the compound `COc1cc2cc(C(=O)N3C[C@@H](CCl)c4c3cc(OC(=O)N(CCC(=O)N3CCN(C)CC3)C3CCCCC3)c3ccccc43)[nH]c2c(OC)c1OC`, the growth was -73.5% (active) in the assay on DU-145 prostate; -20.6% (active) with K-562 leukemia; -97.6% (active) in the assay with MALME-3M melanoma; -61.4% (active) in the assay with MDA-MB-231 breast; -93.3% (active) in the assay on RXF 393 renal; -41.5% (active) in the assay on SF-268 CNS. Also, the growth was -68.3% (active) with SF-295 CNS; -93% (active) with SF-539 CNS; -78.6% (active) with UACC-257 melanoma; -84.5% (active) in the assay on M14 melanoma; -34.5% (active) in the assay with HCT-15 colon; -34.5% (active) with HT29 colon. The growth with SNB-75 CNS was -75.7% (active); in the assay on SNB-19 CNS it was -5.79% (active); with U251 CNS, -63.4% (active); in the assay on PC-3 prostate, -17.8% (active); with SK-MEL-5 melanoma it was -99.2% (active); in the assay on UACC-62 melanoma, -94.5% (active). Moreover, the results for the growth in the assay with LOX IMVI melanoma and in the assay with SK-MEL-28 melanoma were -96.6% (active) and -97.5% (active), respectively.
For `C[C@H]1[C@@H](CC(=O)N[C@@H](Cc2coc3ccccc23)B(O)O)O[C@@H]2OC3(C)CC[C@H]4[C@H](C)CC[C@@H]1[C@@]24O3`, the growth in the assay with DU-145 prostate is 45%; in the assay with K-562 leukemia it was 14.8%; in the assay on MALME-3M melanoma, -41.6% (active); in the assay on MDA-MB-231 breast, -68.3% (active); in the assay on RXF 393 renal it was -59% (active); in the assay on SF-268 CNS it was 17.5%. Also, the growth with SF-295 CNS was -65.7% (active); in the assay with SF-539 CNS, -91.6% (active); in the assay with UACC-257 melanoma it was -45.3% (active); in the assay on M14 melanoma it was -33.7% (active); with HCT-15 colon, -51.7% (active); in the assay with HT29 colon it was -57.4% (active). The growth was -19% (active) in the assay on SNB-75 CNS; 35% in the assay on SNB-19 CNS; 25.2% in the assay with U251 CNS; 28.5% with PC-3 prostate; -83.4% (active) in the assay on SK-MEL-5 melanoma; -75.8% (active) in the assay with UACC-62 melanoma. Moreover, the growth in the assay with LOX IMVI melanoma was -72.7% (active); in the assay with SK-MEL-28 melanoma, 5.12% (active).
On to `CCOC(=O)/C(F)=C/C1CC1C(c1ccccc1)c1ccccc1` (stereo not given), for which the growth was 106% in the assay with DU-145 prostate; 70.4% in the assay with K-562 leukemia; 81.2% with MALME-3M melanoma; 88.4% in the assay on MDA-MB-231 breast; 77.2% in the assay on RXF 393 renal; 99.1% in the assay with SF-268 CNS. Further, the growth was 88.7% in the assay with SF-295 CNS; 96.5% in the assay on SF-539 CNS; 105% with UACC-257 melanoma; 91.7% in the assay on M14 melanoma; 67% with HCT-15 colon; 80.6% in the assay with HT29 colon. The growth was 90.4% in the assay on SNB-75 CNS; 95.9% in the assay with SNB-19 CNS; 109% in the assay with U251 CNS; 78.8% in the assay with PC-3 prostate; 88.9% in the assay with SK-MEL-5 melanoma; 65.1% in the assay on UACC-62 melanoma. For the same compound, the figures for the growth in the assay with LOX IMVI melanoma and with SK-MEL-28 melanoma were 84.9% and 103%, respectively.
On to `CN1CCc2c(sc3ncnc(N/N=C/c4cccc(Cl)c4Cl)c23)C1`, for which the growth with DU-145 prostate is -5.42% (active); in the assay on K-562 leukemia, -7.35% (active); with MALME-3M melanoma, 87.5%; with MDA-MB-231 breast, -43.4% (active); in the assay with RXF 393 renal it was 27.3%; in the assay on SF-268 CNS, 43.1%. Also, the growth with SF-295 CNS is -72.5% (active); in the assay with SF-539 CNS, -91.8% (active); in the assay on UACC-257 melanoma, 76.5%; in the assay on M14 melanoma it was 64.5%; in the assay on HCT-15 colon it was -14.5% (active); in the assay on HT29 colon, -12.7% (active). The growth in the assay with SNB-75 CNS was 76.3%; in the assay on SNB-19 CNS, 4.21% (active); in the assay on U251 CNS, -96.3% (active); in the assay on PC-3 prostate it was 96%; in the assay on SK-MEL-5 melanoma, 80.7%; in the assay with UACC-62 melanoma it was 92.5%. Moreover, the growth is -82.5% (active) in the assay on LOX IMVI melanoma and 103% in the assay with SK-MEL-28 melanoma.
Regarding `COc1sc(/C=N/NC(=O)c2[nH]c3ccc(Br)cc3c2-c2ccccc2)cc1Br`, the growth was -8.01% (active) with DU-145 prostate; 7.79% (active) in the assay with K-562 leukemia; 48% in the assay on MALME-3M melanoma; -13.3% (active) with MDA-MB-231 breast; -0.818% (active) with RXF 393 renal; 3.22% (active) in the assay with SF-268 CNS. Also, the growth in the assay on SF-295 CNS was -15% (active); with SF-539 CNS, -64.1% (active); in the assay on UACC-257 melanoma it was 52.7%; in the assay on M14 melanoma, 10.7%; in the assay with HCT-15 colon, 7.77% (active); with HT29 colon, -26.9% (active). Besides, the growth in the assay with SNB-75 CNS is 57.1%; in the assay on SNB-19 CNS it was 14.7%; with U251 CNS it was -11.2% (active); with PC-3 prostate, 19.4%; in the assay on SK-MEL-5 melanoma it was -53.5% (active); with UACC-62 melanoma, 17%. In addition, the growth was -23.4% (active) with LOX IMVI melanoma and 18.2% in the assay on SK-MEL-28 melanoma.
With `Cc1ccc2c(c1)nc(-c1ccccc1)n2CC(=O)N=Nc1c(O)[nH]c2ccc(Cl)cc12`, the growth was -38% (active) with DU-145 prostate; -3.37% (active) in the assay on K-562 leukemia; -28.6% (active) with MALME-3M melanoma; -80.5% (active) in the assay with MDA-MB-231 breast; -88.4% (active) in the assay with RXF 393 renal; 2.28% (active) in the assay with SF-268 CNS. For the same compound, the growth in the assay with SF-295 CNS was -62.4% (active); with SF-539 CNS, -90.3% (active); in the assay on UACC-257 melanoma, -28.2% (active); in the assay with M14 melanoma, -28.4% (active); in the assay with HCT-15 colon, -45.7% (active); in the assay with HT29 colon, -62.7% (active). Moreover, the growth was -83% (active) in the assay with SNB-75 CNS; -62.3% (active) with SNB-19 CNS; -77.7% (active) in the assay on U251 CNS; -51.2% (active) with PC-3 prostate; -62.6% (active) in the assay on SK-MEL-5 melanoma; -63.5% (active) in the assay with UACC-62 melanoma. Besides, the figures for the growth with LOX IMVI melanoma and in the assay on SK-MEL-28 melanoma were -70.1% (active) and -71.7% (active), respectively.
`O=C(c1ccc(O)cc1)C1[C@H](c2ccc(Cl)cc2)[C@@H](c2ccccc2)NC12C(=O)Nc1ccccc12` (stereo not given in full): the growth in the assay on DU-145 prostate is 20.5%; in the assay on K-562 leukemia it was -8.58% (active); in the assay with MALME-3M melanoma, -40.2% (active); in the assay with MDA-MB-231 breast, -80.2% (active); with RXF 393 renal it was -74% (active); with SF-268 CNS, 22.4%. Besides, the growth is -48.6% (active) in the assay with SF-295 CNS; -50.6% (active) in the assay with SF-539 CNS; 77.7% in the assay with UACC-257 melanoma; -27% (active) with M14 melanoma; -70.8% (active) in the assay with HCT-15 colon; -66.3% (active) in the assay on HT29 colon. For the same compound, the growth in the assay with SNB-75 CNS was 43.5%; with SNB-19 CNS it was 13.2%; in the assay with U251 CNS, -0.272% (active); in the assay on PC-3 prostate, 1.61% (active); in the assay on SK-MEL-5 melanoma, -92.9% (active); in the assay on UACC-62 melanoma, -22.4% (active). For the same compound, the figures for the growth in the assay with LOX IMVI melanoma and in the assay with SK-MEL-28 melanoma were -100% (active) and 17.9%, respectively.
On to `O=C(Nc1nc2ccc([N+](=O)[O-])cc2s1)Nc1ccccc1F`, for which the growth with DU-145 prostate is 25.8%; with K-562 leukemia, 7.7% (active); in the assay on MALME-3M melanoma it was -2.16% (active); with MDA-MB-231 breast, 4.62% (active); in the assay with RXF 393 renal it was 5.7% (active); in the assay with SF-268 CNS, 29.5%. For the same compound, the growth in the assay with SF-295 CNS is 3% (active); with SF-539 CNS it was -8.34% (active); with UACC-257 melanoma it was -4.98% (active); in the assay with M14 melanoma it was 16.5%; in the assay with HCT-15 colon it was 13.9%; in the assay with HT29 colon, 5.55% (active). Further, the growth in the assay with SNB-75 CNS was 18.8%; in the assay on SNB-19 CNS, 10.2%; in the assay with U251 CNS, 6.8% (active); with PC-3 prostate, 13.9%; in the assay with SK-MEL-5 melanoma, -51.6% (active); in the assay with UACC-62 melanoma, 22.4%. Also, the growth in the assay on LOX IMVI melanoma was 10.5%; with SK-MEL-28 melanoma it was 22%.
